Drawing on ChEMBL document CHEMBL3988442, “University of Dundee, Small-Polar-MMV Screening Library” (2021), this text covers Percent Effect for eleven molecules.

For some of these results: Entries with a potency or affinity are not part of this list.

Design in all cases: scale not given: direction of the effect not stated beside the values
Assay [1] has as its target Protein translocase subunit SecA (Escherichia coli (strain K12)) (UniProt P10408). Briefly: Assay to Identify E. coli SecA ATPase Inhibitors. Type of assay: functional. The note with it: 30 µM.
The target of assay [2] is T1, Ubiquitin-activating enzyme e1, putative (Leishmania donovani (strain BPK282A1)) (UniProt E9BSI1).
T1 sequence (whole entry): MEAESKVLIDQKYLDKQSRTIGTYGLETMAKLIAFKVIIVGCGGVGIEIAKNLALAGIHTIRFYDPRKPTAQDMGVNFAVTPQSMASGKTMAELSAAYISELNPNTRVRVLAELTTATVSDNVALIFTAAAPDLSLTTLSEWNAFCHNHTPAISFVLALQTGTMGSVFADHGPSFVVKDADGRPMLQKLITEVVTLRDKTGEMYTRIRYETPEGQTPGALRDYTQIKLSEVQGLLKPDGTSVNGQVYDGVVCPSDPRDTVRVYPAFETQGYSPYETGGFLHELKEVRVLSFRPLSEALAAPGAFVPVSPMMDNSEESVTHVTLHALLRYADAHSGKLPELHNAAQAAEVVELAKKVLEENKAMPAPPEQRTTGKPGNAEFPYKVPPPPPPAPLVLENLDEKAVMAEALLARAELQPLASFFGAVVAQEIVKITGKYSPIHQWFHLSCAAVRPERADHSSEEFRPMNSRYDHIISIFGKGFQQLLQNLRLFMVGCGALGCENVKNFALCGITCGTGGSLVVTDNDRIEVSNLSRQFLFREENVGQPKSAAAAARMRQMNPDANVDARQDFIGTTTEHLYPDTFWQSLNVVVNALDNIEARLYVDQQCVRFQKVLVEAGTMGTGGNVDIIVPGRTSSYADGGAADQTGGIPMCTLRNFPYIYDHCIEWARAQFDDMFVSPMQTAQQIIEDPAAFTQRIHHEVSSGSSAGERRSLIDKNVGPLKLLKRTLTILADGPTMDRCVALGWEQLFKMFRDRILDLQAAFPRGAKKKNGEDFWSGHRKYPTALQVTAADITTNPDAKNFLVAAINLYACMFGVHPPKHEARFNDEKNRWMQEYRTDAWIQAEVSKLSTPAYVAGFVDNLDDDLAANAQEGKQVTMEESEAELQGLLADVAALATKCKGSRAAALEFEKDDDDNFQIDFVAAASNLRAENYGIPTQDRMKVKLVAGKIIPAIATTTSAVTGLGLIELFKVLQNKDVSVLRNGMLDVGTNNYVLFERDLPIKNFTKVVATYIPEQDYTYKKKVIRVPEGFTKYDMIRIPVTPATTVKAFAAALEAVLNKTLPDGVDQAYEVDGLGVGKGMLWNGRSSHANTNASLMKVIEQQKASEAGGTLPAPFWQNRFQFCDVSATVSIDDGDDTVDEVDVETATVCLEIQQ
Briefly: Leishmania donovani Ubiquitin Activating Enzyme (LdE1). The note with it: 30 µM. In kind it is functional.

Assay [3] has as its target AMP-activated protein kinase, AMPK (Homo sapiens) (UniProt P54646+O43741+P54619+Q9UGJ0+Q9Y478+Q13131+Q9UGI9). In words: AMP-dependent Kinase enzyme assay. An in vitro enzyme assay that detects ADP turnover that is directly proportional to AMPK activity. This uses naive AMPK that is activated during the assay with MK-8722. Type of assay: functional. The following applies: 30 µM.

The target in assay [4] is Sialic acid-binding Ig-like lectin 9 (Homo sapiens) (UniProt Q9Y336). In words: Hs-Siglec9 ALPHAscreen SOP 20170721. The following applies: 10 µM. Background: Bead proximity is the source of the signal in Alpha formats.
The subject of assay [5] is Trypanosoma cruzi. In words: Trypanosoma cruzi phosphomannomutase and mannose-1-phosphate guanylyltransferase assay. In kind it is functional. The note with it: 10 µM.
Assay [6] deals with T2, Arginase-2, mitochondrial (Homo sapiens) (UniProt P78540).
T2 sequence (whole entry): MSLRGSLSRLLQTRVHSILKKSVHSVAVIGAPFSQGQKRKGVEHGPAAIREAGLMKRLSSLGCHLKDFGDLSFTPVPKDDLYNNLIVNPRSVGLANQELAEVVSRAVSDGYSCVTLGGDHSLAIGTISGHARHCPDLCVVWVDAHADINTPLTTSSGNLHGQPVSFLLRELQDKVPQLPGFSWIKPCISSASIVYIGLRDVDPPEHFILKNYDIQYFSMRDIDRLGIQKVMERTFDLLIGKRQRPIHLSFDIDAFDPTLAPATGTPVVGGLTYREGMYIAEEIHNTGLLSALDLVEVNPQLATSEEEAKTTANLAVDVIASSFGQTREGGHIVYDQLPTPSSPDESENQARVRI
Briefly: in vitro enzyme assay to detect the production of urea directly proportional to the activity of Arginase II. Note: in the data most compounds retested in dose-response had high values. In kind it is functional. The following applies: 33.3 µM.

For assay [7], the target named is T3, Proteasome subunit beta (Trypanosoma cruzi) (UniProt O96673).
T3 sequence (whole entry): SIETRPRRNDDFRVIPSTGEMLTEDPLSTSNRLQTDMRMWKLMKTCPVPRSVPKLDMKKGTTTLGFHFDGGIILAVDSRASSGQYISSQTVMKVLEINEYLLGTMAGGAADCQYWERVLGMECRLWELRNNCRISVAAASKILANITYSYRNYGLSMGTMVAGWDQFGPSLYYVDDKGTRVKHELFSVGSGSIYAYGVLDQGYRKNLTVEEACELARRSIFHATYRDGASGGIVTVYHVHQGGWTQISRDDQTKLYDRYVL
In words: Trypanosoma cruzi proteasome chymotrypsin-like activity (TcProtChymo) assay. Note: in the data most compounds retested in dose-response had high values. Type of assay: functional. The note with it: 9.37 µM.

The species entered for assay [8] is Homo sapiens. In words: To identify inhibition of the IFN signalling (Jak-Stat) pathway via expression of an eGFP reporter gene under the control of an IFN-stimulated response element (ISRE) containing MxA promoter. The following applies: 30 µM. Type of assay: functional.
Assay [9] concerns the target T4, Tyrosyl-tRNA synthetase, putative (Trypanosoma cruzi (strain CL Brener)) (UniProt Q4DSP6).
T4 sequence (whole entry): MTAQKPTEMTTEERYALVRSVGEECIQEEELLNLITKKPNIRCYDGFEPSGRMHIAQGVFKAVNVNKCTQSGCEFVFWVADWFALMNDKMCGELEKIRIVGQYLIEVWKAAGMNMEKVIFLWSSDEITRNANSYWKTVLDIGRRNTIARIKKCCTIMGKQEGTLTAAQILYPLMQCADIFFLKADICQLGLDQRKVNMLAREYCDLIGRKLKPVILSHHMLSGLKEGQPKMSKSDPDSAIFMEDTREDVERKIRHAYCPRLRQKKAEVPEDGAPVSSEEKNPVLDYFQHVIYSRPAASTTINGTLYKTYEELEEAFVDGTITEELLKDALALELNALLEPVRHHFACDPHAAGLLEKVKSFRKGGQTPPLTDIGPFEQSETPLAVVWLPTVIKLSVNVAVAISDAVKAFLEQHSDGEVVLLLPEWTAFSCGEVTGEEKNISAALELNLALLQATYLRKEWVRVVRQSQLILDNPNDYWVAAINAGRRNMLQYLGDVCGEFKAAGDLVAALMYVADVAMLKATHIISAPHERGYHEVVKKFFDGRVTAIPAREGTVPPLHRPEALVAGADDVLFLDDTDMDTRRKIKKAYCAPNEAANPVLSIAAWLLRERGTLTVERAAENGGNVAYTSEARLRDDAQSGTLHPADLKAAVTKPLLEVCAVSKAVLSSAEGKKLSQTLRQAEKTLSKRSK
In words: Trypanosoma cruzi tyrosyl tRNA synthetase (TcYRS) _High Tyrosine SOP. Note: in the data most compounds retested in dose-response had high values. In kind it is functional. The note with it: 30 µM.

Assay [10] deals with T4, Tyrosyl-tRNA synthetase, putative (Trypanosoma cruzi (strain CL Brener)). In words: Trypanosoma cruzi tyrosyl tRNA synthetase (TcYRS) SOP. In kind it is functional. The following applies: 30 µM.
For assay [11], the target named is Chromo domain-containing protein 1 (Saccharomyces cerevisiae (strain ATCC 204508 / S288c) (Baker's yeast)) (UniProt P32657). In words: ScCHD-1 Enzyme Inhibition Assay. Note: in the data most compounds retested in dose-response had high values. The following applies: 30 µM. Type of assay: functional.
Chromo domain-containing protein 1 (Saccharomyces cerevisiae (strain ATCC 204508 / S288c) (Baker's yeast)), sequence (P32657 whole entry, the tested form may be a part): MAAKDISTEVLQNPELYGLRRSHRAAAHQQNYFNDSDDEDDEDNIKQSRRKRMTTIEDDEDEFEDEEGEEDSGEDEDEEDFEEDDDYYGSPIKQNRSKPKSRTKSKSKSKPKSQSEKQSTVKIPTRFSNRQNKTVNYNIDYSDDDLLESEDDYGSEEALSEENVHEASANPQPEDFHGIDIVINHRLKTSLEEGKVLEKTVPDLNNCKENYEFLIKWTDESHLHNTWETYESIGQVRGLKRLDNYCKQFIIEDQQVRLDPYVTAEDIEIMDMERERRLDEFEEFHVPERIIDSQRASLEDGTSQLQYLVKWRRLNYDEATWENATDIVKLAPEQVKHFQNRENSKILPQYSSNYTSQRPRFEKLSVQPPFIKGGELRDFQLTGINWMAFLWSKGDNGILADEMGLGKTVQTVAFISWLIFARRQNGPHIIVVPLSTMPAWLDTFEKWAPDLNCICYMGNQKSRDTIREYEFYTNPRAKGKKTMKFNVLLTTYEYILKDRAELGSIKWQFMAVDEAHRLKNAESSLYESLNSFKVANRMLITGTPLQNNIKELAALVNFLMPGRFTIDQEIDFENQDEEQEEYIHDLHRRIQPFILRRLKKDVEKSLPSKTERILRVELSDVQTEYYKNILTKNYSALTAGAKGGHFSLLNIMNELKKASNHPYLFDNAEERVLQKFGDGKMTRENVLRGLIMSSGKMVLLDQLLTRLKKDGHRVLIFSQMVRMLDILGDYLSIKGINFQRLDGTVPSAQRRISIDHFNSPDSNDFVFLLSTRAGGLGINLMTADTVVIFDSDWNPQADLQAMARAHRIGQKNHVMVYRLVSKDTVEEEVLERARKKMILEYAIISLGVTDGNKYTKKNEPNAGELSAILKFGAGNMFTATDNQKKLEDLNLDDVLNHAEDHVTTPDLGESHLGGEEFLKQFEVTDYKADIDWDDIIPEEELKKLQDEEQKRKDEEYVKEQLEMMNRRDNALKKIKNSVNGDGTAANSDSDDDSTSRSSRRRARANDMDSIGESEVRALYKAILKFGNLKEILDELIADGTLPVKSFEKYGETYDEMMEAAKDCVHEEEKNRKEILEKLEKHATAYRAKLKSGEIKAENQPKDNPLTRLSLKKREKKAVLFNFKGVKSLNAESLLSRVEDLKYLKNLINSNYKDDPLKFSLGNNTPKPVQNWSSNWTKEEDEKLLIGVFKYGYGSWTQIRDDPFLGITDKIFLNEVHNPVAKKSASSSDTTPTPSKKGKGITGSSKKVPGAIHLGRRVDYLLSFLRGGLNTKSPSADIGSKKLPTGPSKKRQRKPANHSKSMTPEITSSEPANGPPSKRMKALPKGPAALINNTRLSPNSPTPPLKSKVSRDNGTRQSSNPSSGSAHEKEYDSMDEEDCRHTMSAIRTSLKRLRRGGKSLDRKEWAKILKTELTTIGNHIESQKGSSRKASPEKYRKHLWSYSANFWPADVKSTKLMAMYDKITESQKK

Protein translocase subunit SecA (Escherichia coli (strain K12)), sequence (P10408 whole entry): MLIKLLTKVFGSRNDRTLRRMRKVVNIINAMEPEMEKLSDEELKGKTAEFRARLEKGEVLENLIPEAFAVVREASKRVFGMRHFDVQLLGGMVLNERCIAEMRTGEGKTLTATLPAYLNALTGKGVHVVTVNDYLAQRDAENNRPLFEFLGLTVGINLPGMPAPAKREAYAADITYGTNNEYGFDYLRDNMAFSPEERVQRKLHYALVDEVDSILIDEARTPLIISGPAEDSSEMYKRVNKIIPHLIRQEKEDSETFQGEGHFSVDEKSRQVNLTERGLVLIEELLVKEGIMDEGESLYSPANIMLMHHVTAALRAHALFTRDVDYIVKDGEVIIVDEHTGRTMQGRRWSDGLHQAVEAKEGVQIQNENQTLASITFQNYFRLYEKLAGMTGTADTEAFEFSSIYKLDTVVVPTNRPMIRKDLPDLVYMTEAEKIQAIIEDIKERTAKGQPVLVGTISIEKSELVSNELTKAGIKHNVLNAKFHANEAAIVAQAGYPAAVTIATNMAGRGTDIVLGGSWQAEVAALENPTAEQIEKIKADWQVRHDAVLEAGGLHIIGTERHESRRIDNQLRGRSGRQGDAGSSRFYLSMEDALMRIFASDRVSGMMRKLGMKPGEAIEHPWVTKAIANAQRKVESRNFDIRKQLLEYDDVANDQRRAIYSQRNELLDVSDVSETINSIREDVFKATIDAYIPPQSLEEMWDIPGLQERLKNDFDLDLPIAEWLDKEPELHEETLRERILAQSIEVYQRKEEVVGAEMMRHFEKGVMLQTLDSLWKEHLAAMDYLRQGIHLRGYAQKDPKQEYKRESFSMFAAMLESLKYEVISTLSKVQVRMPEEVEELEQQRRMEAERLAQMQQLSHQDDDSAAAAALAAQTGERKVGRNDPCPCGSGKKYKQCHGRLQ
Sialic acid-binding Ig-like lectin 9 (Homo sapiens), sequence (Q9Y336 whole entry): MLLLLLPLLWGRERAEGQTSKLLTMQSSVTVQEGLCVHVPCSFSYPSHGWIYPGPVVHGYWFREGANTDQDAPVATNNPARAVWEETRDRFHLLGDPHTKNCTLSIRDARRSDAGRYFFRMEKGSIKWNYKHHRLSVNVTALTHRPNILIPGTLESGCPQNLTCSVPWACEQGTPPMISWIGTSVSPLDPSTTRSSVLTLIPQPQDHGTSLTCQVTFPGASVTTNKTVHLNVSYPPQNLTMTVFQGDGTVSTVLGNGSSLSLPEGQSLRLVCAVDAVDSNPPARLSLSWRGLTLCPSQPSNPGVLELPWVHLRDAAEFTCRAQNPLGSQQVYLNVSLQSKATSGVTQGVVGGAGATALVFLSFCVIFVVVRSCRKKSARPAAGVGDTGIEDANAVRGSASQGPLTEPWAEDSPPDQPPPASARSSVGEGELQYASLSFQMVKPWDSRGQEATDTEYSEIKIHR

As for `Cc1ccc(CS(=O)(=O)N2CC[C@H]3[C@H]2CCN3C)cc1`, the Percent Effect in assay [1] was 1.22%; in assay [2], 13.7%; in assay [3], -1.19%; in assay [4], 9.36%; in assay [5], 6.35%; in assay [6], -0.399%. Besides, the Percent Effect in assay [7] is 14.5%; in assay [8] it was -5.72%; in assay [9], 6.25%; in [10] it was 16.1%; in [11], -5.83%.
Consider `CCn1nc(C)c2ncnc(NCC(=O)N3CCOCC3)c21`, for which the Percent Effect in [1] was -1.89%; in assay [2], 9.33%; in assay [3], -3.08%; in [4] it was 10.4%; in assay [5] it was 2.55%; in [6], -8.28%. The Percent Effect in [7] was 14.4%; in assay [8], 30.3%; in [9], -28.6%; in assay [10] it was 5.13%; in assay [11], -9.1%.
For the molecule `Cc1cccc(-c2nc(CN(Cc3cccs3)CC3CCCO3)no2)c1` (stereo unspecified), the Percent Effect in assay [1] was -1.96%; in assay [2], -51.9%; in assay [3], 2.38%; in assay [4], -0.778%; in [5], 0.103%; in assay [6] it was 4.95%. Also, the Percent Effect in assay [7] was 7.72%; in assay [8], 25.8%; in assay [9] it was -7.29%; in assay [10] it was -17.7%; in assay [11], -15.2%.
On to `c1ccc2c(N3CCCC3Cn3cccn3)ncnc2c1` (stereo unspecified), for which the Percent Effect was -2.93% in assay [1]; 21.6% in [2]; -4.33% in assay [3]; 6.84% in [4]; 2.88% in assay [5]; 2.77% in assay [6]. For the same molecule, the Percent Effect in assay [7] was 10.2%; in [8], 50.9%; in assay [9], 6.93%; in [10] it was 28.1%; in assay [11] it was -8.26%.
Take `Cc1nc(C)n(CC2CCCN(CCc3ccncc3)C2)n1` (stereo unspecified): the Percent Effect in assay [1] is -3.33%; in assay [2], 16.4%; in assay [3] it was 0.226%; in [4], 18.2%; in [5], 2.35%; in [6], 1.36%. The Percent Effect was 15.6% in assay [7]; -0.0927% in assay [8]; 7.53% in [9]; 17.5% in assay [10]; -9.61% in [11].
On to `O=C(c1ccn[nH]1)N1CCCC(n2cncn2)C1` (stereo unspecified), for which the Percent Effect in assay [1] is -7.58%; in assay [2], 11.4%; in [3], -2.36%; in [4], 4.37%; in assay [5], -0.718%; in assay [6], 0.645%. The Percent Effect in assay [7] is 12.9%; in assay [8], 6.04%; in [9], 2.08%; in [10] it was 15.2%; in [11], -14.9%.
`O=C(CCO)N1CCOC2(CCCN(C(=O)c3ccco3)C2)C1` (stereo unspecified): the Percent Effect in assay [1] is 2.21%; in [2], -5.2%; in assay [3] it was 0.24%; in [4], 19.9%; in assay [5], 4.82%; in [6] it was 4.14%. The Percent Effect in [7] is 11.3%; in assay [8] it was -33.1%; in assay [9], -12.9%; in [10] it was -13.6%; in [11] it was 0.942%.
`Cc1cc(C(=O)NCC2COCc3c(C)nnn3C2)no1` (stereo unspecified): the Percent Effect in [1] was -6.44%; in assay [2] it was 2.6%; in assay [3], -3%; in [4], 3.99%; in assay [5] it was -0.295%; in [6] it was -9.65%. The Percent Effect in assay [7] is 7.65%; in assay [8], -19%; in assay [9], 2.15%; in assay [10], 11.1%; in assay [11], -0.439%.
As for `CCc1nc(C2CCCN2CC(=O)Nc2c(C)nn(C)c2C)no1` (stereo unspecified), the Percent Effect in [1] is -2.75%; in assay [2], 0%; in assay [3], -6.03%; in assay [4], -5.34%; in [5], -0.979%; in assay [6], -0.455%. For the same molecule, the Percent Effect in [7] was determined as 7.81%; in [8], 10.6%; in assay [9], 1.07%; in [10] it was 2.5%; in assay [11], 1.02%.
On to `CCC(=O)Nc1nnc(CCOc2cccc(OC)c2)s1`, for which the Percent Effect is -4.51% in assay [1]; -6.67% in [2]; 42.3% in assay [3]; 1.2% in assay [4]; -3.54% in assay [5]; -4.4% in assay [6]. The Percent Effect was 9.43% in [7]; 7.09% in assay [8]; 0% in [9]; -7.69% in assay [10]; -2% in assay [11].
Consider `CCC(O)CNC(=O)c1coc(COc2ccc3sc(C)nc3c2)n1` (stereo unspecified), for which the Percent Effect in assay [1] is -6.39%; in [2], -2.74%; in assay [3] it was -4.19%; in assay [4] it was -4.04%; in [5], -0.392%; in [6], -2.73%. For the same molecule, the Percent Effect is 0.71% in assay [7]; 50% in [8]; -1.07% in [9]; 0% in assay [10]; 2.81% in assay [11].
